# Shown are actives, neighbours in structure and some others; about 1.5% of the full set was active somewhere.
# TcdB inh = TcdB glycohydrolase inhibitors, primary screen, biochemical, single point, plate reader | Toxin B (Clostridioides difficile), P18177 | TcdB glycohydrolase enzymatic assay | inhibition, % at 9.99 µM | hit rate 0.24% among 350,000 | AID 652162, 2013; in the data active means inhibition above about 10%
# CCHFV vOTU inh = CCHFV vOTU protease inhibitors, primary screen, biochemical, Pep-AMC substrate, fluorescence. Crimean-Congo hemorrhagic fever virus L polyprotein viral ovarian tumor (vOTU) protease …. inhibition, % at 11.5 µM. hit rate 0.55% among 370,000. AID 651958, 2012; in the data active means inhibition above about 30%; further: 0% = vehicle wells with enzyme and 100% = no enzyme wells
# DUSP3 inh = VHR1 phosphatase inhibitors, primary screen, biochemical, absorbance, uHTS; Dual specificity protein phosphatase 3 (Homo sapiens), P51452; recombinant VHR phosphatase, pNPP absorbance; inhibition, % at 13.3 µM; hit rate 0.52% among 290,000; in the data active means inhibition above about 50%
# Target sequence (P51452 whole entry, looked up): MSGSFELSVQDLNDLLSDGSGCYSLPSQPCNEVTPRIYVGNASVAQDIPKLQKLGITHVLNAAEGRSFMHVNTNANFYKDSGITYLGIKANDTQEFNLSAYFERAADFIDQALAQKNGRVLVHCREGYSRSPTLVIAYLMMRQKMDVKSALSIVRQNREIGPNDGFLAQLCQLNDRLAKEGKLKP
# PrPC surface inh = inhibitors of human cell surface prion protein PrPC, primary screen, cell-based, TR-FRET. Major prion protein (Homo sapiens), P04156. TR-FRET read-out. inhibition, % at 13.8 µM. hit rate 0.43% among 370,000. AID 720596, 2013; in the data active means inhibition above about 24%; further: 0% = median of the test wells and 100% = reference compound wells
# BH1578 lux ind = inducers of Vibrio cholerae quorum light production without autoinducers, primary screen, BH1578 luxS cqsA deficient, single point; V. cholerae BH1578 lux reporter, luminescence, 6 h; activation, % at 18.7 µM; hit rate 0.16% among 350,000; in the data active means activation mostly above about 9.7%, no sharp cut-off
# SSB-PriA inh = inhibitors of Klebsiella pneumoniae PriA binding to SSB C-terminal tail, primary screen, biochemical, AlphaScreen | PriA–SSB C-terminal tail interaction (Klebsiella pneumoniae) | AlphaScreen SSBct-PriA binding, biotinylated peptide | inhibition, % at 33 µM | hit rate 0.6% among 430,000; in the data active means inhibition mostly above about 37%, no sharp cut-off; inactive means mostly below about 20%;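 further: plate controls were negative control peptide for no effect and reference peptide for full effect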
# Numbers without * were called inactive; i = inactive; / = no result shown; ! = a repeat was not active.
SMILES,TcdB inh,CCHFV vOTU inh,DUSP3 inh,PrPC surface inh,BH1578 lux ind,SSB-PriA inh
Nc1nc2c(s1)-c1cccc3cccc-2c13,/,/,/,/,/,66.0*
Cc1ccc(N2CC(C(=O)N3CCC(Oc4nc5ccccc5o4)CC3)CC2=O)cc1C (stereo not drawn),/,/,/,/,/,-5.0
O=C(Cc1nnc(NC(=O)Nc2ccccc2)s1)NCc1ccccc1,0.9,-7.1,57.9*,-4.9,i,-10.1
CCOC(=O)N1CCN(S(=O)(=O)c2ccc(C(=O)N3CC(=O)Nc4ccccc43)cc2)CC1,/,/,/,/,/,-15.0
Cn1cnc(S(=O)(=O)N2CCC(S(=O)(=O)Cc3ccco3)CC2)c1,/,/,/,/,/,68.0*
COc1cccc(C(CNc2ccc(S(=O)(=O)N3CCN(C)CC3)cc2[N+](=O)[O-])N(C)C)c1 (stereo not drawn),17.4*,-6.2,/,-9.3,i,23.2
S=c1[nH]c2ccc3ccccc3c2[nH]1,/,-5.2,53.0*,1.5,0.8,-9.9
CCN1CCN(C(c2cccs2)C(C)NC(=O)c2cccc(OC)c2)CC1 (stereo not drawn),-5.4,11.5,9.4,1.4,-1.3,-3.5
COc1ccccc1NC(=O)CSc1nc(-c2ccc3c(c2)OCO3)cn1-c1ccc(F)cc1,/,/,/,/,/,8.0
CCN(CC)c1ccc(C2C(C(=O)OC)=C(C)NC(C)=C2C(=O)OC)cc1,/,29.6*,-13.2,5.8,-14.3,-16.1
COC(=O)CSc1nnc(CNC(=O)c2c(F)cccc2F)o1,/,/,/,/,/,-14.0
O=C(COc1cccc2cccnc12)N1CCc2ccccc2C1,/,10.9,39.7,-3.0,-5.0,-9.3
Nn1cnnc1NN=Cc1ccc(-c2ccccc2[N+](=O)[O-])o1,/,/,/,/,/,-12.9
Cc1ccc(C)c(Nc2c([N+](=O)[O-])ccc3nonc23)c1,0.9,4.2,13.8,-3.3,i,50.3*
CC(=NNC(=S)N1CCCC1)c1ccccn1,-3.1,-4.0,/,6.2,i,/
Cc1ccccc1Oc1ccc(S(=O)(=O)NC2(C(=O)O)CCCCC2)cc1,/,/,/,/,/,-4.0
O=C(c1ccc(Cl)cc1)c1ccc(OCC(O)CN2CCN(Cc3ccccc3)CC2)cc1 (stereo not drawn),/,/,/,/,/,1.0
CC(C(=O)Nc1nc(-c2ccccn2)cs1)N1NC2=CCCC2=CC1=O (stereo not drawn),/,/,/,/,/,95.0*
COc1cccc2sc(N3CCN(C(=O)c4ccc5c(c4)CCCC5)CC3)nc12,/,/,/,/,/,-1.0
COc1ccc(CCNc2ccc(C(CC(N)=O)NC(=O)c3ccccc3)cc2[N+](=O)[O-])cc1 (stereo not drawn),/,-1.7,23.1,-3.7,-1.0,0.4
COc1ccc(OC)c(N(CC(=O)NCCSc2ccccc2)S(C)(=O)=O)c1,/,-10.4,50.5*,4.8,i,6.2
O=C(N/N=C/c1c(O)ccc2ccccc12)c1ccc(Br)o1,0.3,-2.0,57.1*,4.9,-0.3,/
CCc1cccc(NC(=S)Nc2cccc3ccccc23)c1,0.2,-7.2,43.7,3.7,i,38.5*
O=C1NC(=O)/C(=C/c2ccc(O)cc2)S1,27.0*,-1.4,21.7,-13.9,i,-17.8
Cc1cc(C)c(C(=O)C(C)OC(=O)Cn2cnc3c2c(=O)n(C)c(=O)n3C)cc1C (stereo not drawn),0.5,-11.4,/,-7.6,i,4.8
SMILES,TcdB inh,CCHFV vOTU inh,DUSP3 inh,PrPC surface inh,BH1578 lux ind,SSB-PriA inh
Cn1c(SCC#N)nnc1-c1ccc2c(c1)OCO2,/,9.1,7.5,-1.0,16.7*,-2.8
Cc1c(O)ccc(NC(=O)/C=C/c2ccccc2)c1C,17.4*,-1.6,14.9,3.4,0.6,-2.3
CC(C)(C)c1ccc(-c2noc(CCC(=O)N3CCOCC3)n2)cc1,4.8,13.3,11.5,4.0,-0.7,-4.7
Cc1ccc(S(=O)(=O)Nc2ccc(O)c3ncccc23)cc1,-6.3,-6.3,5.8,1.6,-0.4,45.7*!
Cc1cc(O)c(C2=Nc3ccccc3NC(c3ccccc3)C2)c(=O)o1 (stereo not drawn),/,/,/,/,/,-16.0
C=CCn1c(SCC(=O)N2CC(=O)Nc3ccccc32)nc2scc(-c3ccccc3)c2c1=O,16.2*,12.1,6.8,9.9,0.4,-20.9
N#Cc1ccc(NC(=O)CN2C(=O)COc3ccccc32)cc1,/,/,/,/,/,48.5
CC1(C)COc2ccc(NS(=O)(=O)Cc3ccccc3Cl)cc2NC1=O,/,/,/,/,/,11.0
O=C(NC1CCN(C(=O)Nc2ccccc2)CC1)C1CCCCC1,/,-4.2,51.9*,-2.3,i,1.8
CCN(CC)c1ccc2cc3ccc(N)cc3[n+](-c3ccccc3)c2c1,/,/,/,/,/,116.8*
CN(C)CCN(C(=O)c1ccc2ccccc2c1)c1nc2c(F)cc(F)cc2s1,-0.3,8.7,-11.6,-7.3,1.1,37.0*!
Oc1cccc2c(-c3nn[nH]n3)ccnc12,-1.4,5.0,/,1.1,i,54.0*
CCCN1CCCc2cc(CCNS(=O)(=O)CCc3ccccc3)ccc21,/,/,/,/,/,71.0*
COC(=O)CCC(O)=C1C(=O)CC(C)(C)CC1=Nc1ccccc1OC,/,/,/,/,/,-15.7
O=[N+]([O-])c1cc(Br)c(Nc2ccccc2)c([N+](=O)[O-])c1,0.9,7.1,16.1,-39.8,i,-5.5
COc1ccc(OC)c(S(=O)(=O)NC2CC(=O)N(c3ccc(Cl)cc3)C2)c1 (stereo not drawn),/,/,/,/,/,4.0
O=C(NCCS(=O)(=O)N1CCN(Cc2ccccc2)CC1)c1cccc2ccccc12,/,/,/,/,/,-20.0
O=C(Cn1ccc2ccccc21)N1CC(c2nc(-c3ccco3)no2)C1,/,/,/,/,/,13.0
COc1cc(N)c(C(O)c2nccc3cc(OC)c(OC)cc23)cc1OC (stereo not drawn),-0.8,5.3,23.4,-8.1,i,1.9
Cc1cc2cc(CN(Cc3ccc4c(c3)OCO4)C(=O)c3cnccn3)c3nnnn3c2cc1C,/,-1.5,27.9,-0.9,-0.3,39.2*
O=C(NCCn1ccnc1-c1ncccn1)Nc1c(F)cccc1F,/,/,/,/,/,86.0*
Cc1[nH]c2ccc3ncccc3c2c1C,/,22.4,-7.0,2.2,0.0,22.3
CCCCCCn1c(C(C)NC(=O)c2ccco2)nc2ccccc21 (stereo not drawn),/,6.6,54.3*,-11.3,-0.5,-6.5
O=C(N1CCN(c2ccccc2)CC1)C(F)(F)C(F)F,0.1,0.4,51.6*,3.2,2.1,-21.1
O=C(Cc1csc(Nc2cccc(Cl)c2)n1)Nc1ccc2c(c1)OCCO2,/,/,/,/,/,20.0*
SMILES,TcdB inh,CCHFV vOTU inh,DUSP3 inh,PrPC surface inh,BH1578 lux ind,SSB-PriA inh
Cc1cccc(C(=O)N[C@H](C(=O)Nc2nc(C)cs2)C(C)C)c1,-0.2,3.6,5.4,-2.4,-3.8,9.2
O=C(/C=C/c1cccs1)NCCn1ccnc1-c1ncccn1,/,/,/,/,/,116.5*
COc1ccc(NC(=O)C(c2cc3c(cc2[N+](=O)[O-])OCO3)N(C)c2ccccc2)cc1 (stereo not drawn),/,3.9,1.2,-1.6,0.4,39.1*
CCOc1cccc(C(O)=C2C(=O)C(=O)N(CCOC)C2c2ccc(C)o2)c1 (stereo not drawn),/,/,/,/,/,0.4
COc1ccc(Cl)cc1NC(=O)CN1C(=O)C(=O)N(C2CCCC2)C1=O,0.7,4.4,/,1.5,i,/
Cc1ccc2c(=O)c(-c3nc(-c4cccc(F)c4)no3)cn(CC(=O)Nc3ccc4c(c3)OCCO4)c2n1,/,/,/,/,/,-20.0
O=C(CN1C(=O)COc2ccccc21)Nc1ccc(Cl)cc1,/,/,/,/,/,52.5*
COc1cccc2cc(C(=O)NCC[C@H](O)c3cccs3)oc12,/,/,/,/,/,-15.0
